The values that follow come from PubChem BioAssay (Tox21).

Structures are written as SMILES. Inconclusive results are not listed. The source made the active and inactive calls. Unless noted, the call rests on the fitted dose curve; in most records, active means well fitted curve in the direction sought with a large enough effect in the repeat runs; inconclusive means weak or mixed curves; inactive means no such curve, though single readings can be large; an effect the other way counts as inactive or inconclusive.

Experiment [1] is described as follows: qHTS assay to test for compound auto fluorescence at 535 nm (green) in HEK293 cells (AID 720680). A general note: Quantitative high-throughput screening tests each substance at several concentrations.
Experiment [2] can be described thus: qHTS assay to test for compound auto fluorescence at 460 nm (blue) in HEK293 cell free culture (AID 720681). The gist of the method:
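Blue fluorescence (Ex 405/Em 460 nm, triamterene-equivalent) was read immediately after pin transfer of compound or DMSO into medium (DMEM, 10% FBS) without cells.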

A short description of experiment [3]: qHTS assay to test for compound auto fluorescence at 535 nm (green) in HEK293 cell free culture (AID 720682). The gist of the method:
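Read-out: 485/535 nm fluorescence intensity, calibrated against fluorescein. Medium only (DMEM + 10% FBS, no cells); test compound or DMSO vehicle added by pintool before plate reading.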

Experiment [4] can be described thus: qHTS assay to test for compound auto fluorescence at 590 nm (red) in HEK293 cell free culture (AID 720683). The gist of the method:
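Red-channel autofluorescence of compounds in culture medium (DMEM, 10% FBS), no cells, measured at 540/590 nm. Rose Bengal sodium is the reference fluorophore for equivalence.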

The nature of experiment [5]: qHTS assay to test for compound auto fluorescence at 590 nm (red) in HepG2 cell free culture (AID 720684). The gist of the method: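 No cells present: MEM + 10% FBS only. Compound pinned in, red label read (540/590 nm). Activity = fluorescence equivalent to Rose Bengal sodium.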
Experiment [6] in a line: qHTS assay to test for compound auto fluorescence at 460 nm (blue) in HepG2 cell free culture (AID 720685). The gist of the method: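 Cell-free plates of MEM plus 10% FBS received 23 nL compound or DMSO vehicle; blue-channel (405/460 nm) intensity scored against triamterene as reference fluorophore.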
Experiment [7] can be described thus: qHTS assay to test for compound auto fluorescence at 535 nm (green) in HepG2 cell free culture (AID 720686).
Experiment [8] is described as follows: qHTS assay to test for compound auto fluorescence at 460 nm (blue) in HepG2 cells (AID 720687). The gist of the method:
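Blue-channel autofluorescence (Ex/Em 405/460 nm, triamterene-equivalent) was measured after 1 hr compound exposure at 37 C, 5% CO2. Cells were HepG2, plated overnight at 37 C in MEM plus 10% FBS.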

Experiment [9] can be described thus: qHTS assay for identifying genotoxic compounds that show differential cytotoxicity against isogenic chicken DT40 cell lines with known DNA damage response pathways - wild type cell line (AID 743012). Further: nearly all actives have a fitted effect of over 60% in size. Further: potency means the concentration at half of the fitted maximal effect. The gist of the method: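 Viability by ATP luminescence (CellTiter-Glo, 30 min RT) after 40 h compound treatment at 37 C/5% CO2, using 300 parental DNA repair-proficient DT40 cells per well.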

The nature of experiment [10]: qHTS assay for identifying genotoxic compounds that show differential cytotoxicity against isogenic chicken DT40 cell lines with known DNA damage response pathways - Rad54/Ku70 mutant cell line (AID 743015). Further: nearly all actives have a fitted effect of over 60% in size. Further: potency means the concentration at half of the fitted maximal effect.
Experiment [11] in a line: qHTS assay to identify small molecule antagonists of the androgen receptor (AR) signaling pathway using the MDA cell line - cell viability counter screen (AID 743041; further: nearly all actives have a fitted effect of over 45% in size; further: potency means the concentration at half of the fitted maximal effect). The gist of the method: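 Using the breast carcinoma line MDA-kb2 AR-luc, test chemicals were co-incubated with R1881 for 16 h; CellTiter-Fluor reagent, added at 15.5 h, provided a fluorescence measure of live cells.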

Experiment [12] deals with Glucocorticoid receptor (Homo sapiens) (UniProt P04150). As to the kind of experiment: qHTS assay to identify small molecule agonists of the glucocorticoid receptor (GR) signaling pathway (AID 720691; active means well fitted activation curve with a large enough effect in the signal ratio in the repeat runs, not every such curve was filed as active; the % refers to the signal ratio). The conditions noted are these: GR-bla HeLa, beta-lactamase reporter ratio, 18 h; activation: at 62.4 µM (top of the series). The gist of the method: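 Agonist-mode qHTS in HeLa cells stably expressing a glucocorticoid-response-element beta-lactamase reporter. Fluorescence intensity read with FRET substrate (2 h, room temperature) after 18 h compound treatment at 37 C.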
Sequence of Glucocorticoid receptor (Homo sapiens) (P04150 whole entry, looked up): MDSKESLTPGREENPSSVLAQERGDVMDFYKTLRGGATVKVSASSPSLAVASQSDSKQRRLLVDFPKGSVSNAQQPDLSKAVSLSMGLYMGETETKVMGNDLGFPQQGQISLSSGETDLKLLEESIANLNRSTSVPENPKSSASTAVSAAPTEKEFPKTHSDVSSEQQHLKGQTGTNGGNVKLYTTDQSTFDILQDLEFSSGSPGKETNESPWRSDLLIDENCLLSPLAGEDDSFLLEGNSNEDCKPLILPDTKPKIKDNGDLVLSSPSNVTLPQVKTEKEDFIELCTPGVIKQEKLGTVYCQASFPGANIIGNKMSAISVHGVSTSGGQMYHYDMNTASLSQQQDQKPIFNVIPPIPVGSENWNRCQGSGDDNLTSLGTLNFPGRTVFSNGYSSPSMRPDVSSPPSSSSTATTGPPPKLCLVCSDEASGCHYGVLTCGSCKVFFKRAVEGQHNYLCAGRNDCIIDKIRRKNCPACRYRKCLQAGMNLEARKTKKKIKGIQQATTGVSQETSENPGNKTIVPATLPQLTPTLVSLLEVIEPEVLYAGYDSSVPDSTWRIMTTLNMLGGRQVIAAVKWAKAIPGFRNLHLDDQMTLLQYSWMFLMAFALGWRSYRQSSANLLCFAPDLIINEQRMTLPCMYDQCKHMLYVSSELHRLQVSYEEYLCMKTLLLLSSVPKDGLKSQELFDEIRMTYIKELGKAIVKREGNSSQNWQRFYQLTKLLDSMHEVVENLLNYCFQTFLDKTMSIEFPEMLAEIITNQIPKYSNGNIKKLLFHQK

A short description of experiment [13]: qHTS assay to identify small molecule antagonists of the androgen receptor (AR) signaling pathway - cell viability counter screen (AID 743033; further: nearly all actives have a fitted effect of over 45% in size; further: potency means the concentration at half of the fitted maximal effect).
Experiment [14] can be described thus: qHTS assay for identifying genotoxic compounds that show differential cytotoxicity against isogenic chicken DT40 cell lines with known DNA damage response pathways - Rev3 mutant cell line (AID 743014). Further: nearly all actives have a fitted effect of over 55% in size. Further: potency means the concentration at half of the fitted maximal effect.
Experiment [15] addresses Glucocorticoid receptor (Homo sapiens) (UniProt P04150). Description: qHTS assay to identify small molecule antagonists of the glucocorticoid receptor (GR) signaling pathway (AID 720692; active means well fitted inhibition curve with a large enough effect in the signal ratio in the repeat runs, not every such curve was filed as active; the % refers to the signal ratio). The gist of the method:
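Inhibition of dexamethasone-driven (5 nM final) beta-lactamase expression was measured in GRE-reporter HeLa cells over 18 h at 37C. Fluorescence was read after 2 h with the B/G FRET substrate at room temperature.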

Consider `C#CCC1=C(C)C(OC(=O)C2C(C=C(C)C)C2(C)C)CC1=O` (stereo not given), for which the molecule was called inactive in experiment [1], in [3], in experiment [4] and in [5]. For the same molecule, the Potency entry in experiment [2], in experiment [6], in experiment [7], in experiment [8] and in experiment [11] was “inactive” throughout. Further, the Potency in [9] is 19.2 µM (active); in [10], 30.4 µM (active).

Regarding `CN1CCc2cc(Cl)c(O)cc2[C@H]2c3ccccc3CC[C@@H]21`, the result in experiment [1], in [3], in experiment [4] and in experiment [5] was inactive. The Potency result in experiment [2], in experiment [6], in experiment [8], in [12], in experiment [13] and in experiment [11] was “inactive” each time.

With `O.O.O.O=C([O-])[C@H]([O-])[C@@H]([O-])C(=O)[O-].O=C([O-])[C@H]([O-])[C@@H]([O-])C(=O)[O-].[K+].[K+].[Sb+3].[Sb+3]`, the result in experiment [1], in experiment [3], in experiment [4] and in [5] was inactive. The Potency entry in experiment [2], in experiment [6], in experiment [7], in experiment [8], in experiment [14] and in [13] was “inactive” each time. Also, the Potency in [10] is 3.46 µM (active).

For the molecule `CN=C=O`, the call in experiment [1], in experiment [3], in experiment [4] and in [5] was inactive. Also, the Potency entry in experiment [2], in experiment [6], in experiment [7], in experiment [8], in experiment [9] and in [14] was “inactive” in each case. Besides, the Potency entry in experiment [10], in [13] and in [11] was “inactive” each time.

`COC(=O)N(OC)c1ccccc1COc1ccn(-c2ccc(Cl)cc2)n1`: the result in experiment [1], in experiment [3], in experiment [4] and in [5] was inactive. Moreover, the Potency result in experiment [2], in [6], in experiment [7] and in experiment [8] was “inactive” in each case. For the same molecule, the Potency in experiment [9] is 0.193 µM (active); in experiment [14], 0.243 µM (active); in [10], 0.217 µM (active); in experiment [13] it was 0.871 µM (active); in experiment [11], 1.72 µM (active).

Take `ClC1=C(Cl)[C@]2(Cl)[C@H]3[C@H]([C@@H]4C=C[C@H]3C4)[C@@]1(Cl)C2(Cl)Cl`: the outcome in [1], in experiment [3], in experiment [4] and in experiment [5] was inactive. Also, the Potency entry in experiment [2], in [6], in experiment [7], in experiment [8], in experiment [9] and in experiment [14] was “inactive” throughout. Moreover, the Potency result in [10], in [13] and in [11] was “inactive” each time.

On to `CCC1COC(Cn2cncn2)(c2ccc(Cl)cc2Cl)O1` (stereo not given), for which the call in experiment [1], in experiment [3], in experiment [4] and in [5] was inactive. The Potency entry in [2], in experiment [6], in experiment [8], in experiment [12], in [15] and in [13] was “inactive” in each case. The Potency result in [11] is “inactive”. Moreover, the Potency is 15.4 µM (active) in experiment [9], 9.69 µM (active) in experiment [14] and 19.3 µM (active) in [10].
